Reference: PubChem BioAssay (NCATS)
Results filed as inconclusive are left out. A call without a number means that no potency is given here. Unmarked numbers belong to inactive results. Activity calls are given as the source filed them. The call rests on the fitted dose curve; in most records, active means well fitted curve in the direction sought with a large enough effect; inconclusive means small, poorly fitted or top-dose-only effect, or another doubt; inactive means no such curve, though single readings can be large; an effect the other way counts as inactive or inconclusive.

Key:
[1] = target: Rap guanine nucleotide exchange factor 3 (Homo sapiens) (UniProt O95398); assay: Confirmatory qHTS for antagonist of cAMP-regulated guanine nucleotide exchange factor 3 (EPAC1) (AID 1645880); conditions: EPAC1 Rap1B-BODIPY-GDP exchange, fluorescence; activity, negative = inhibition: at 115 µM (top of the series); further: nearly all actives have a fitted effect of over 55% in size; further: potency means the concentration at half of the fitted maximal effect
In short: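 Nucleotide exchange uses 100 nM EPAC1, 250 nM RAP1B-BODIPY-GDP and 50 uM GDP, with compounds in a concentration-titration series. After 5 min at room temperature, fluorescence (480 nm ex/540 nm em) is read every 5 min for 30 min. Data are normalized to control ATA and DMSO.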

[2] = target: Rap guanine nucleotide exchange factor 3 (Homo sapiens) (UniProt O95398); assay: Confirmatory qHTS for agonist of cAMP-regulated guanine nucleotide exchange factor 3 (EPAC1) (AID 1645881);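 further: EPAC1 catalysed release of BODIPY-GDP from Rap1B seen as fluorescence loss; nearly all actives have a fitted effect of over 75% in size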
[3] = target: Rap guanine nucleotide exchange factor 4 (Homo sapiens) (UniProt Q8WZA2); assay: Confirmatory qHTS for agonist of cAMP-regulated guanine nucleotide exchange factor 4 (EPAC2) (AID 1645884);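 further: nucleotide exchange releases bodipy-GDP from Rap1 and this lowers its fluorescence; nearly all actives have a fitted effect of over 65% in size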; further: potency means the concentration at half of the fitted maximal effect
[4] = target: Rap guanine nucleotide exchange factor 3 (Homo sapiens) (UniProt O95398); assay: Counterscreen qHTS for antagonist of cAMP-regulated guanine nucleotide exchange factor 3 (EPAC1) (AID 1645888);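 further: fluorescence loss as bound BODIPY-GDP is released from Rap1B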
In short: (§1)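 Rap1B-BODIPY-GDP 250 nM + GDP 50 uM; cpds 7-pt, final 9.74 nM–152 uM (activator mode) or from 7.32 nM upwards (inhibitor mode); RT; FI 480/540 nm at 5 and 30 min, then ± cAMP, reread.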

[5] = target: Rap guanine nucleotide exchange factor 3 (Homo sapiens) (UniProt O95398); assay: Counterscreen qHTS for agonist of cAMP-regulated guanine nucleotide exchange factor 3 (EPAC1) (AID 1645889); further: nearly all actives have a fitted effect of over 40% in size; further: potency means the concentration at half of the fitted maximal effect
In short: as §1

Sequence of Rap guanine nucleotide exchange factor 4 (Homo sapiens) (Q8WZA2 whole entry, looked up): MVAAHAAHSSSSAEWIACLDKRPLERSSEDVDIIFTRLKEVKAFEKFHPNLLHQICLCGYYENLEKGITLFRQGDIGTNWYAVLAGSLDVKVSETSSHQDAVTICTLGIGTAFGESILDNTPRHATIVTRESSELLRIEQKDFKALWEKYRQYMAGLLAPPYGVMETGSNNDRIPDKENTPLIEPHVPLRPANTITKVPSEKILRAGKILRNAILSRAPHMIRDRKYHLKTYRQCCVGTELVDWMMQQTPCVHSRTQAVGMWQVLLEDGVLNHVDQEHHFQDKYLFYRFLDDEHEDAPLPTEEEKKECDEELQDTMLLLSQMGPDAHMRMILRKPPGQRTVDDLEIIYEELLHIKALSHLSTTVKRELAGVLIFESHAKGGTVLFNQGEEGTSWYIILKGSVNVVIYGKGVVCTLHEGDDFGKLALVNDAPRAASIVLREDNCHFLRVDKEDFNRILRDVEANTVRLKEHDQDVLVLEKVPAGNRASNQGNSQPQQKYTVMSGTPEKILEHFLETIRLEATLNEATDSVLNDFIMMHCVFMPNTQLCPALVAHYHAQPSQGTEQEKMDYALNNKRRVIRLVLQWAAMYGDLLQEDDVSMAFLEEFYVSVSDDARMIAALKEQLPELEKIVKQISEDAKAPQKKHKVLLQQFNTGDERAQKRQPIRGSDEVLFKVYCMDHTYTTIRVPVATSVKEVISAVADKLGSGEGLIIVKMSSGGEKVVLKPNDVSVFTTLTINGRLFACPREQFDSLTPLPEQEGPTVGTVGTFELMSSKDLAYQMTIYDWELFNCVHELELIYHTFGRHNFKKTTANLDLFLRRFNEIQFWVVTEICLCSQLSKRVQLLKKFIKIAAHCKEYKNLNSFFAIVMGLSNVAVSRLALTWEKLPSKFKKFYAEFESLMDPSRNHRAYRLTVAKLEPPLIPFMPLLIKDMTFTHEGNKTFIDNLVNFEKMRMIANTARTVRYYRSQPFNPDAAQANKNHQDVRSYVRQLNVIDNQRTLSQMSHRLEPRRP
Sequence of Rap guanine nucleotide exchange factor 3 (Homo sapiens) (O95398 whole entry, looked up): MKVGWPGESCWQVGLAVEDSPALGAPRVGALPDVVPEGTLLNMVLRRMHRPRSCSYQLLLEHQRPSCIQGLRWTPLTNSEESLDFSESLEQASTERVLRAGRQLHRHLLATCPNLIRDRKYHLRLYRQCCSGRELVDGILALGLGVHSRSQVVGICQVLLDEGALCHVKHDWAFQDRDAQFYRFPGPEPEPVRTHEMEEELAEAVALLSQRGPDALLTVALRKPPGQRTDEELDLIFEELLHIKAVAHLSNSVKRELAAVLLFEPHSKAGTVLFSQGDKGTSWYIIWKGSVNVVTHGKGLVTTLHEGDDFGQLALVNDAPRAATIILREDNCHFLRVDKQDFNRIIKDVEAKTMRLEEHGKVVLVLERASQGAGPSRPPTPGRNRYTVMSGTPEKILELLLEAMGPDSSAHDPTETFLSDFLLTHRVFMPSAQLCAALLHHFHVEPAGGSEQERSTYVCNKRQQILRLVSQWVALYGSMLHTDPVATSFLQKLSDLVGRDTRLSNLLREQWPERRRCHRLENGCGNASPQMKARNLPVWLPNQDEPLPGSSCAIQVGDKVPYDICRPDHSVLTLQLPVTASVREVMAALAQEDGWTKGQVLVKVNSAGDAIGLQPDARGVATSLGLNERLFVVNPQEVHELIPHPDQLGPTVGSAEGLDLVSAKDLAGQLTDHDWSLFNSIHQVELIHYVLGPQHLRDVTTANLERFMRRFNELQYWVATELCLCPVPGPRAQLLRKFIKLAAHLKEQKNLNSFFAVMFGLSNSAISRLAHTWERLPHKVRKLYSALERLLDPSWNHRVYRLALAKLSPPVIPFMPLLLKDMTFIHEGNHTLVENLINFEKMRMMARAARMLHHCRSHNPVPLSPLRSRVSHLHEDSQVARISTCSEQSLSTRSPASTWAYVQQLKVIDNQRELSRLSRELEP

SMILES | Potency [1] | Potency [2] | activation [3] | activity change, negative = inhibition [4] | Potency [3] | Potency [4] | Potency [5] | activation [5]
CCc1nc2c(OCc3ccc(C(F)(F)F)cc3)cccn2c1N(C)C(=O)c1ccc(OC)cc1 | inactive | inactive | 16% [at 17.1 µM, percent relative to cAMP agonist control] | -20.8% [at 30.8 µM] | – | – | – | –
CCN(CC)C(=O)Cn1c(SCCOc2ccc(Cl)cc2)nc2ccccc21 | inactive | inactive | – | – | inactive | inactive | – | –
CCCCOc1ccc(NS(=O)(=O)c2ccc(-n3cnnn3)cc2)cc1 | inactive | inactive | – | – | inactive | inactive | – | –
O=C(Cn1cnc2c(nnn2Cc2ccccc2)c1=O)N1CCN(c2ccccc2)CC1 | inactive | inactive | – | – | inactive | inactive | – | –
O=S(=O)(O)c1ccc2c(c1)C(C(Cl)(Cl)Cl)OC(C(Cl)(Cl)Cl)O2 (stereo unspecified) | 31.6 µM (active) | inactive | 2.99% [at 17.1 µM, percent relative to cAMP agonist control] | -10.8% [at 30.8 µM] | – | – | – | –
C[C@@H]1CC=C[C@H]2[C@H]1C(=O)N(Cc1ccccc1)[C@H]2c1ccc(-c2ccoc2)cc1F | inactive | inactive | – | – | inactive | inactive | – | –
COc1ccccc1Nc1nc2ccc(C)cc2cc1C#N | inactive | inactive | – | – | inactive | inactive | – | –
O=C(Cc1c(Cl)cccc1Cl)Nc1ccc(S(=O)(=O)Nc2ncccn2)cc1 | inactive | inactive | – | – | inactive | inactive | – | –
CC(=O)c1ccc(N2CCN(C(=O)/C=C/c3ccc4ccccc4n3)CC2)cc1 | inactive | inactive | – | – | 89.1 µM (active) | inactive | – | –
COc1cccc(N(C(=O)c2ccco2)C(C(=O)NC2CCCC2)c2cccnc2)c1 (stereo unspecified) | inactive | inactive | – | – | inactive | inactive | – | –
C=C(C)Cn1c(C)cc(C)c(S(=O)(=O)c2ccc(C)cc2)c1=O | inactive | inactive | – | – | inactive | inactive | – | –
COC(=O)c1nc2nc(C)cc(=O)n2[nH]1 | inactive | inactive | – | – | inactive | inactive | – | –
O=C(Cc1ccc(F)cc1)Nc1ccccc1Sc1ccccc1 | inactive | inactive | – | – | inactive | inactive | – | –
COCCN(C(=O)c1cc2c(s1)CCCCC2)c1c(N)n(Cc2ccccc2)c(=O)[nH]c1=O | inactive | inactive | – | – | inactive | inactive | – | –
CC(=O)N1CCc2c(sc(NC(=O)CS(=O)(=O)c3ccc(F)cc3)c2C(N)=O)C1 | inactive | inactive | – | – | inactive | inactive | – | –
Nc1ccc(Oc2ncccn2)cc1 | inactive | inactive | – | – | inactive | inactive | – | –
CC(C)NC(=O)c1sc(=S)n2c1[nH]c(=O)c1ccc(C(=O)NCCc3ccc(Cl)cc3)cc12 | 50.1 µM (active) | inactive | 4.17% [at 17.1 µM, percent relative to cAMP agonist control] | -15.1% [at 30.8 µM] | – | – | – | –
Cc1nnc(SCC(=O)Nc2sccc2C#N)s1 | inactive | inactive | – | – | inactive | inactive | 0.0178 µM (active) | –
Cc1cc(C)c(S(=O)(=O)c2ccc(F)cc2)c(C)c1 | inactive | inactive | 0% [at 17.1 µM, percent relative to cAMP agonist control] | -27.6% [at 30.8 µM] | – | – | – | -0.628% [at 30.8 µM]
Cc1ccc(NS(=O)(=O)c2cccs2)cc1S(=O)(=O)N1CCCCCC1 | inactive | inactive | – | – | inactive | inactive | inactive | –
CCN(CC(=O)Nc1ccccc1C(=O)NC1CC1)Cc1cccs1 | inactive | inactive | – | – | inactive | inactive | inactive | –
O=C(Nc1cccc(Cl)c1N1CCOCC1)c1cccs1 | inactive | inactive | – | – | inactive | inactive | – | –
CCC(C)(C)C1CCc2c(sc(NC(=O)c3ccccc3C(=O)O)c2C#N)C1 (stereo unspecified) | 75.7 µM (active) | inactive | – | – | inactive | inactive | inactive | –
CCOC(=O)CC1C(=O)NCCN1C(=O)c1cccc(C(F)(F)F)c1 (stereo unspecified) | inactive | inactive | – | – | inactive | inactive | – | –
COc1ccc(OC)c(NC2c3ccccc3C(=O)N2c2cccnc2)c1 (stereo unspecified) | inactive | inactive | – | – | inactive | inactive | inactive | –
Clc1cccc(-c2ccc3nccn3c2)c1Cl | inactive | inactive | – | – | inactive | inactive | inactive | –
CC(=O)c1c(-c2ccccc2)c2cc(Cl)ccc2n(C)c1=O | inactive | inactive | -9.72% [at 17.1 µM, percent relative to cAMP agonist control] | -1.67% [at 30.8 µM] | – | – | – | 9.36% [at 30.8 µM]

SMILES | Potency [1] | Potency [2] | activation [3] | activity change, negative = inhibition [4] | Potency [3] | Potency [4] | Potency [5] | activation [5]
O=C1CC(=O)Nc2cc(S(=O)(=O)Nc3ccc(Cl)c(C(F)(F)F)c3)ccc2N1 | inactive | inactive | – | – | inactive | inactive | inactive | –
O=C(CN1C(=O)NC2(CCCC2)C1=O)Nc1nc2c(F)cc(F)cc2s1 | inactive | inactive | – | – | inactive | inactive | inactive | –
CC(C)c1ccc(OCC(=O)Nc2cccc(C(=O)Nc3ccccc3C(=O)O)c2)cc1 | 75.7 µM (active) | inactive | – | – | inactive | inactive | inactive | –
COc1nc(-c2ccccc2)c2cc(Br)ccc2n1 | inactive | inactive | -6.23% [at 17.1 µM, percent relative to cAMP agonist control] | 8.88% [at 30.8 µM] | – | – | – | 24.2% [at 30.8 µM]
CC(=O)OC1CSC2c3ccccc3C(=O)N2Cc2sccc21 (stereo unspecified) | inactive | inactive | – | – | inactive | inactive | inactive | –
Cc1ccc(S(=O)(=O)Nc2ccc3ccccc3c2[N+](=O)[O-])cc1 | 75.7 µM (active) | inactive | – | – | inactive | inactive | inactive | –
COc1ccc(S(=O)(=O)Nc2cccc(C)c2C)c2cccnc12 | inactive | inactive | – | – | inactive | inactive | inactive | –
O=C1C=CC(=O)c2c(O)c(N3CCN(CCO)CC3)c(Cl)c(O)c21 | 37.9 µM (active) | inactive | – | – | inactive | inactive | inactive | –
CC(Oc1ccc(Cl)cc1Cl)c1ccn[nH]1 (stereo unspecified) | inactive | inactive | – | – | inactive | inactive | inactive | –
CN(C)CCNC(=O)c1ccc(-c2cn3c(-c4ccc(Oc5ccccc5)cc4)cnc3cn2)cc1 | inactive | inactive | – | – | inactive | inactive | – | –
CSc1nc(C)cc(C)c1S(=O)(=O)c1ccccc1C | inactive | inactive | 8.78% [at 17.1 µM, percent relative to cAMP agonist control] | -5.37% [at 30.8 µM] | – | – | – | –
Cc1cccc(C(=O)Oc2ccc(/C=N/NC(=O)c3cc(O)cc(O)c3)cc2)c1 | 16.9 µM (active) | inactive | – | – | inactive | inactive | – | –
Cc1nnc(SCc2ccccc2CSc2nnc(C)s2)s1 | inactive | inactive | – | – | inactive | inactive | inactive | –
Nc1nc2c(ncn2[C@@H]2O[C@H](CNS(=O)(=O)N3CCCC3)[C@@H](O)[C@H]2O)c(=O)[nH]1 | inactive | inactive | – | – | inactive | inactive | inactive | –
CC1CCN(c2oc(-c3ccccc3F)nc2C#N)CC1 | inactive | inactive | – | – | inactive | inactive | inactive | –
COc1ccccc1C1CCN(c2ccc(CO)cc2[N+](=O)[O-])CC1 | inactive | inactive | – | – | inactive | inactive | inactive | –
CN(C)c1ccc(/C=C(\C#N)c2ccccn2)cc1 | inactive | inactive | – | – | inactive | inactive | inactive | –
O=C(CSc1nc2nn(-c3ccccc3)c(=O)c-2c2n1CCCCC2)c1ccc(O)c(O)c1 | 2.39 µM (active) | inactive | – | – | inactive | inactive | – | –
O=C(CN1C(=O)N/C(=C\c2ccccc2OCc2ccc(C(=O)O)cc2)C1=O)Nc1ccc(F)cc1 | 42.6 µM (active) | inactive | – | – | inactive | inactive | inactive | –
COC(C(=O)Nc1ccc(Br)cc1F)c1ccccc1 (stereo unspecified) | inactive | inactive | – | – | inactive | inactive | – | –
O=C(N/N=C/c1c(O)n(-c2ccccc2Cl)c(=O)c2ccccc12)C1COc2ccccc2O1 (stereo unspecified) | 42.6 µM (active) | inactive | – | – | inactive | inactive | inactive | –
Cc1noc(C)c1COc1ccccc1C(=O)NCCc1ccc(Cl)cc1 | inactive | inactive | – | – | inactive | inactive | inactive | –
O=C1c2ccccc2C(Nc2cccnc2)N1Cc1ccccc1Cl (stereo unspecified) | inactive | inactive | – | – | inactive | inactive | inactive | –
COc1c(S(=O)(=O)N2CCCC2)ccc(Cl)c1Cl | inactive | inactive | 4.79% [at 17.1 µM, percent relative to cAMP agonist control] | -12% [at 30.8 µM] | – | – | – | 23.7% [at 30.8 µM]
Cc1onc(-c2ccccc2)c1C(=O)N1CCc2ccccc21 | inactive | inactive | 1.91% [at 17.1 µM, percent relative to cAMP agonist control] | -17.7% [at 30.8 µM] | – | – | – | 18.4% [at 30.8 µM]
COc1ccc(C(=O)n2c(-c3ccco3)nc3ccccc32)cc1 | inactive | inactive | 7.17% [at 17.1 µM, percent relative to cAMP agonist control] | -27.8% [at 30.8 µM] | – | – | – | 10% [at 30.8 µM]
